# From ChEMBL document CHEMBL3988442, “University of Dundee, Small-Polar-MMV Screening Library” (2021)
# For some of these results: Results with a measured potency or affinity are listed apart.
# Key:
# Parameters in all cases: scale not given: direction of the effect not stated beside the values
# [1] = biological target: Protein translocase subunit SecA (Escherichia coli (strain K12)) (UniProt P10408); assay: Assay to Identify E. coli SecA ATPase Inhibitors; type: functional; settings: 30 µM
# [2] = biological target: T1, Ubiquitin-activating enzyme e1, putative (Leishmania donovani (strain BPK282A1)) (UniProt E9BSI1); assay: Leishmania donovani Ubiquitin Activating Enzyme (LdE1); type: functional; settings: 30 µM
# T1 sequence (whole entry): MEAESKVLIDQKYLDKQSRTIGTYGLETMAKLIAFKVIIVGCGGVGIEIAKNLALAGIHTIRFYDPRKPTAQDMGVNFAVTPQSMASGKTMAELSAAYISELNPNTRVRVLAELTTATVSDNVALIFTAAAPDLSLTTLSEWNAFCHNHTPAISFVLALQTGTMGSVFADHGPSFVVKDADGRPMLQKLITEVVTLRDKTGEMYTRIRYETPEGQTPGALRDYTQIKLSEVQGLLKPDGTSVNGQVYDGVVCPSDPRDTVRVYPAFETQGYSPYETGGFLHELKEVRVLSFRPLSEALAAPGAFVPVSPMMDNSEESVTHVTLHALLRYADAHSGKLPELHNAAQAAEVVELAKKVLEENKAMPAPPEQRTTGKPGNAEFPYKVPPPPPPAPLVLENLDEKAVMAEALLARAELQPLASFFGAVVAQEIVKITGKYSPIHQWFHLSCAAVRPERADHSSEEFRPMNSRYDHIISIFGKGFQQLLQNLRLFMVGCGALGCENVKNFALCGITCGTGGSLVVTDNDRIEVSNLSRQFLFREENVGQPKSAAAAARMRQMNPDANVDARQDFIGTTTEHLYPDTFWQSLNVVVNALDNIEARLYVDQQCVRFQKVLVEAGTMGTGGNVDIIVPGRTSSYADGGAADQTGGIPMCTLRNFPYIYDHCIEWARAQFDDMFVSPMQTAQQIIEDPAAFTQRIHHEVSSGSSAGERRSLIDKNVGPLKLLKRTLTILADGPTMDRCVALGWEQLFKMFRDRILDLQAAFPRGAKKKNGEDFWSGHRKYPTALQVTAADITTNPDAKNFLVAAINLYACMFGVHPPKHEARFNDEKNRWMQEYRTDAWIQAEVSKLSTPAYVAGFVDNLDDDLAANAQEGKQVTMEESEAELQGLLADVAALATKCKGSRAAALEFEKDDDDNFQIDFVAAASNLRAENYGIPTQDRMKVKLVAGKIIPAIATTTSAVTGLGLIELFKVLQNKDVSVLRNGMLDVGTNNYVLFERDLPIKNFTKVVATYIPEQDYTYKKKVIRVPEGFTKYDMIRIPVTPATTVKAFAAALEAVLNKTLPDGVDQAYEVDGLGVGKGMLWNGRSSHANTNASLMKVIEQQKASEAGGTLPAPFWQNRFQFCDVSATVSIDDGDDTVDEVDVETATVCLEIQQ
# [3] = biological target: Sialic acid-binding Ig-like lectin 9 (Homo sapiens) (UniProt Q9Y336); assay: Hs-Siglec9 ALPHAscreen SOP 20170721; settings: 10 µM
# Sequence of Sialic acid-binding Ig-like lectin 9 (Homo sapiens) (Q9Y336 whole entry): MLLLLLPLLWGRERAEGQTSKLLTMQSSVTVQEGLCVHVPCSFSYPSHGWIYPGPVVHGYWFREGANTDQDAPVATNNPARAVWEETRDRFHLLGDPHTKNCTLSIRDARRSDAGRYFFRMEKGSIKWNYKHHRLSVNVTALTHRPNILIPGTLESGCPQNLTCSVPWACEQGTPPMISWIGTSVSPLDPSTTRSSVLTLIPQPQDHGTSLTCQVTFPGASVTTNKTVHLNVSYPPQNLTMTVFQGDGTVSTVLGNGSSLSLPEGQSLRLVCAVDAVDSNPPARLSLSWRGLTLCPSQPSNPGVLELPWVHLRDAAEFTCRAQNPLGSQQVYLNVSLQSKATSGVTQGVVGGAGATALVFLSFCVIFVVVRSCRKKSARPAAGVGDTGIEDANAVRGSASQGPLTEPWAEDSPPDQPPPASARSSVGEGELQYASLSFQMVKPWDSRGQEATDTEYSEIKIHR
# Trypanosoma cruzi = assay: Trypanosoma cruzi phosphomannomutase and mannose-1-phosphate guanylyltransferase assay; type: functional; settings: 10 µM
# [4] = biological target: T2, Arginase-2, mitochondrial (Homo sapiens) (UniProt P78540); assay: in vitro enzyme assay to detect the production of urea directly proportional to the activity of Arginase II; type: functional; settings: 33.3 µM; further: in the data most compounds retested in dose-response had high values
# T2 sequence (whole entry): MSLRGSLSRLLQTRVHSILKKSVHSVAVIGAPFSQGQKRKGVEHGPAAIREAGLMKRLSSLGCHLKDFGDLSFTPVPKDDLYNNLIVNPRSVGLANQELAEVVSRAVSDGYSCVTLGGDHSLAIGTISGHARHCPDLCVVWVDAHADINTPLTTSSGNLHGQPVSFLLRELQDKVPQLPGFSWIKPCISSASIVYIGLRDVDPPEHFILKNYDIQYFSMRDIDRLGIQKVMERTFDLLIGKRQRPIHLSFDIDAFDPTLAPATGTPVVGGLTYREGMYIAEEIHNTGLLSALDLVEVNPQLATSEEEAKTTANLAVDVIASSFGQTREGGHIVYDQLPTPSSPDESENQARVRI
# [5] = biological target: T3, Proteasome subunit beta (Trypanosoma cruzi) (UniProt O96673); assay: Trypanosoma cruzi proteasome chymotrypsin-like activity (TcProtChymo) assay.; further: in the data most compounds retested in dose-response had high values; type: functional; settings: 9.37 µM
# T3 sequence (whole entry): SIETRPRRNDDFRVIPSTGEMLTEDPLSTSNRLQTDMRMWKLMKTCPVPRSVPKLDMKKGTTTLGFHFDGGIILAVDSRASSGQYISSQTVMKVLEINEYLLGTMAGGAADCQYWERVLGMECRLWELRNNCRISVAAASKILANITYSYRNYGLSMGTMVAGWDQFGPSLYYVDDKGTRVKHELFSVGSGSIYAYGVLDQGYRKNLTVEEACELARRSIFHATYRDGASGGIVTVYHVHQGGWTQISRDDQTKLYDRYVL
# Homo sapiens = organism: Homo sapiens; assay: To identify inhibition of the IFN signalling (Jak-Stat) pathway via expression of an eGFP reporter gene under the control of an IFN-stimulated response element (ISRE) containing MxA promoter.; type: functional; settings: 30 µM
# [6] = biological target: T4, Tyrosyl-tRNA synthetase, putative (Trypanosoma cruzi (strain CL Brener)) (UniProt Q4DSP6); assay: Trypanosoma cruzi tyrosyl tRNA synthetase (TcYRS) _High Tyrosine SOP; type: functional; settings: 30 µM; further: in the data most compounds retested in dose-response had high values
# T4 sequence (whole entry): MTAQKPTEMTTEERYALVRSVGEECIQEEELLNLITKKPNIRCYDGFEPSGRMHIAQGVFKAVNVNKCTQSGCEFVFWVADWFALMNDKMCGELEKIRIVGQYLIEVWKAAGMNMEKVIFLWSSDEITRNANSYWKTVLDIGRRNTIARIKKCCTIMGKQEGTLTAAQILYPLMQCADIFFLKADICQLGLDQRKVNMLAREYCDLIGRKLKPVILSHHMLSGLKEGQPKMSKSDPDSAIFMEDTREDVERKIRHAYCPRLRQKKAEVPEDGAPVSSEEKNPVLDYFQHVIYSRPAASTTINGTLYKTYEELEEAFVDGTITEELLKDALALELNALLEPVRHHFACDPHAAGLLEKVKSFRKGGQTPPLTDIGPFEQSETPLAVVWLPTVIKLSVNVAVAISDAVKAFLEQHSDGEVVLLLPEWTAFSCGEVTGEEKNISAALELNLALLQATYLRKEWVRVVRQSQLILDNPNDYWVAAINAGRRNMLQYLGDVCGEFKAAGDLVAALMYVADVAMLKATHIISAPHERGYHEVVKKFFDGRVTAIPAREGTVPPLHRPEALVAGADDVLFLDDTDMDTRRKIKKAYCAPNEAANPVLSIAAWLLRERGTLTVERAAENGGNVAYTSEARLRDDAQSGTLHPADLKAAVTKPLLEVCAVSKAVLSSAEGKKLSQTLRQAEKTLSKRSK
# [7] = biological target: T4, Tyrosyl-tRNA synthetase, putative (Trypanosoma cruzi (strain CL Brener)); assay: Trypanosoma cruzi tyrosyl tRNA synthetase (TcYRS) SOP; type: functional; settings: 30 µM
# [8] = biological target: Chromo domain-containing protein 1 (Saccharomyces cerevisiae (strain ATCC 204508 / S288c) (Baker's yeast)) (UniProt P32657); assay: ScCHD-1 Enzyme Inhibition Assay; type: functional; settings: 30 µM; further: in the data most compounds retested in dose-response had high values
# Sequence of Chromo domain-containing protein 1 (Saccharomyces cerevisiae (strain ATCC 204508 / S288c) (Baker's yeast)) (P32657 whole entry, the tested form may be a part): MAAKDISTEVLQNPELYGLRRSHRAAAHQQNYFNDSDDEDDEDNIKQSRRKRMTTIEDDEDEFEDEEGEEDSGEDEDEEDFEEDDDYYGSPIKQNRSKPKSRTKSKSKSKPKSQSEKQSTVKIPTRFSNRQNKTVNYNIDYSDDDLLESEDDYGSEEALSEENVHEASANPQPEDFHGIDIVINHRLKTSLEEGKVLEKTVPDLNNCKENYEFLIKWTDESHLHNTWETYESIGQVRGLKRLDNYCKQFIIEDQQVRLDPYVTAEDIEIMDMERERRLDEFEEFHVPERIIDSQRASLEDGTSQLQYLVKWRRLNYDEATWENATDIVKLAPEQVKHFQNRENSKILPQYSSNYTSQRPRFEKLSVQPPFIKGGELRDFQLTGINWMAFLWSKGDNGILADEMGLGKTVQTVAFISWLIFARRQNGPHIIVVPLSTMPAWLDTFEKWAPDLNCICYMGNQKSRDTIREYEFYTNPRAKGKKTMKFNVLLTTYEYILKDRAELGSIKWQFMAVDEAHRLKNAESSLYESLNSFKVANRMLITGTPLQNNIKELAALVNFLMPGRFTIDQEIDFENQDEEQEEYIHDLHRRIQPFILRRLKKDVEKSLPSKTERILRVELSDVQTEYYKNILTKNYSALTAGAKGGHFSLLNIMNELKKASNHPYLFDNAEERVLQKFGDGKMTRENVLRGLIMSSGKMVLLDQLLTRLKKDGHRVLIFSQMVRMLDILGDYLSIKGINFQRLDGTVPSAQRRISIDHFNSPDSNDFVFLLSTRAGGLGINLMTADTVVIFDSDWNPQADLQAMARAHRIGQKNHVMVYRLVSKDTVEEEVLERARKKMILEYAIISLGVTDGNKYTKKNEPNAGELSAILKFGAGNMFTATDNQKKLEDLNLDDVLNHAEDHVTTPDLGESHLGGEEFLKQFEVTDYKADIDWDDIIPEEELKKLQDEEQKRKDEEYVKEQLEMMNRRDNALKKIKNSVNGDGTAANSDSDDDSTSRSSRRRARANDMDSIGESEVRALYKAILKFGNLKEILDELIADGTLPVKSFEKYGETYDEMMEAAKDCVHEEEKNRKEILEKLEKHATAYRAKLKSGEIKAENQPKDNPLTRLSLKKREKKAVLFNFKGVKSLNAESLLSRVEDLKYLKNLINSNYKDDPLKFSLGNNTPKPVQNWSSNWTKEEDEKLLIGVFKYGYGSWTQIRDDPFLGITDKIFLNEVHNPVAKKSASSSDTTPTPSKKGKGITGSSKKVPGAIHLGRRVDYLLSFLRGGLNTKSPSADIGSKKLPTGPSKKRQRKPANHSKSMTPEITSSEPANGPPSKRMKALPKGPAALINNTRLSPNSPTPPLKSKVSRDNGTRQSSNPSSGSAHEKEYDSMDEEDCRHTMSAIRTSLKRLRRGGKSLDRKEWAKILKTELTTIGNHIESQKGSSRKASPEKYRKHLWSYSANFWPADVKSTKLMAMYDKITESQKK
# Sequence of Protein translocase subunit SecA (Escherichia coli (strain K12)) (P10408 whole entry): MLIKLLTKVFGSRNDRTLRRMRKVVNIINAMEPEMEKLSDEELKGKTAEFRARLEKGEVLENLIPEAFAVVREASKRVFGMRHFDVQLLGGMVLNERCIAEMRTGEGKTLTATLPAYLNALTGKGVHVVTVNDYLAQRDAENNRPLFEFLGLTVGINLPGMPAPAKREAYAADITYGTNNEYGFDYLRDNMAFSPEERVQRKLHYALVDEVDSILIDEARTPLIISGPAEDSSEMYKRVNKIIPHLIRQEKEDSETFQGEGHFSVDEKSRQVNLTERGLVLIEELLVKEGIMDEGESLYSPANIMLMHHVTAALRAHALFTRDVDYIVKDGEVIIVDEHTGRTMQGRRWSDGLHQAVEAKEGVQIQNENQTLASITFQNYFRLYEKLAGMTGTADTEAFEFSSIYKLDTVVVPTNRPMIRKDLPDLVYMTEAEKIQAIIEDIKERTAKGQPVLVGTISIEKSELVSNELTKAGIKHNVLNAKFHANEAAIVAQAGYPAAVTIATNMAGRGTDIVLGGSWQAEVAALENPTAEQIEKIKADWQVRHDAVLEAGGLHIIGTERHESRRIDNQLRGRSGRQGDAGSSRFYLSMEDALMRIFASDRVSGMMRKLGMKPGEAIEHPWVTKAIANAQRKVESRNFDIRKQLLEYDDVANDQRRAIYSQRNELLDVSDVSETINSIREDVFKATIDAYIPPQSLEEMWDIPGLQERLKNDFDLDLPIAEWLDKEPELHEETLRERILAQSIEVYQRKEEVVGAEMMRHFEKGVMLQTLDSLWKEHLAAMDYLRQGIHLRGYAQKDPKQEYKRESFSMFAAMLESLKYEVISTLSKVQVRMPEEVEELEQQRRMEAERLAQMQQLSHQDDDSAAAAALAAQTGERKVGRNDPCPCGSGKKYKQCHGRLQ
Structure (SMILES),Percent Effect [1],Percent Effect [2],Percent Effect [3],Percent Effect (Trypanosoma cruzi),Percent Effect [4],Percent Effect [5],Percent Effect (Homo sapiens),Percent Effect [6],Percent Effect [7],Percent Effect [8]
O=C(NCCC1=CCCCC1)C1CCN(c2ccc3nncn3n2)CC1,-2.89%,10.8%,-2.17%,-0.485%,-2.45%,11.1%,28.5%,4.79%,14.6%,2.87%
O=C(c1ccncc1)N1CCCC2(COCCN(c3ccccc3)C2)C1 (stereo not given),-5.29%,-1.3%,-2.94%,-6.72%,-5.26%,20%,0.424%,6.84%,7.69%,-1.75%
CCOC(=O)N1CCN(C(=O)c2ccc3ccn(C)c3c2)CC1,-3.31%,0%,29%,7.47%,-8.74%,11.6%,9.78%,4.79%,7.32%,5.11%
Cc1cnc(C(=O)N2CCCCC2c2[nH]ncc2S(C)(=O)=O)cn1 (stereo not given),-1.18%,4%,4.14%,-0.986%,-1.77%,4.93%,-6.39%,6.35%,12.5%,-18.4%
Cc1nc(C)n(CC2CCCN2Cc2cn3ccsc3n2)n1 (stereo not given),1.01%,12.8%,-7.58%,-2.72%,-1.23%,19%,27.5%,3.35%,13.2%,-5.22%
CS(=O)(=O)NCC1CCCN(C(=O)c2cc3ccccc3o2)C1 (stereo not given),-0.17%,28.6%,3.25%,3.36%,-9.22%,15.1%,11.5%,5.88%,23.5%,-10.2%
COc1ccc(C)cc1C(C)NC(=O)NCCCn1cncn1 (stereo not given),-2.2%,18.7%,1.49%,1.81%,1.33%,13.5%,4.64%,6.84%,20.5%,-10.3%
CC(C(=O)Nc1ncccn1)N1CCCN(c2nccs2)CC1 (stereo not given),-0.557%,15.4%,-8.35%,-7.04%,2.05%,14.8%,22.9%,4.31%,1.21%,-2.28%
CC(Cn1cccn1)NC(=O)NCc1cccnc1OC1CCCC1 (stereo not given),-2.7%,8%,-3.26%,4.42%,0.887%,8.06%,-10.3%,0.526%,10.3%,-8.77%
CC(C)c1nnc2n1CCN(C(=O)c1ccnc(N(C)C)c1)C2,-5.81%,10.7%,7.33%,0%,-5.76%,16.9%,-3.26%,3.68%,10.3%,-12.4%
